DRD3 agonist: activates the human D3 dopamine receptor. D3R DiscoveRx beta-arrestin cells, luminescence, 90 min. max activation, %. actives 0.58% (n = 410,000). AID 652048; in the data active = max activation above about 30%
Target sequence (P35462 whole entry, looked up): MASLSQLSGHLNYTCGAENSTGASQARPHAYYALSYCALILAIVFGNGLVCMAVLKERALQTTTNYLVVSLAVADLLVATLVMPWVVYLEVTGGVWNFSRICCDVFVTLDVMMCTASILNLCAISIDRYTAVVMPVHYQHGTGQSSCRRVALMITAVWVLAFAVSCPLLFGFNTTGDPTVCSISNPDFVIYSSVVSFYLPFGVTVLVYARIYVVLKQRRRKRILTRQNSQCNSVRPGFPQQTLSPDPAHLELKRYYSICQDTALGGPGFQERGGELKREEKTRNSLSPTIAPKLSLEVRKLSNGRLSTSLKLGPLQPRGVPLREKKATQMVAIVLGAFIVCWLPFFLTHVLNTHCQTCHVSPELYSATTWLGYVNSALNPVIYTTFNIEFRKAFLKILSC
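Agonist-mode cell screen: cells plated at 1500/well and incubated overnight at 37 °C, then exposed to library compounds for 90 min at 37 °C. Detection reagent was added for 30–60 min at room temperature, and luminescence was read.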
DRD3 antagonist: D3 dopamine receptor (human) antagonism; P35462; D3R cells, DiscoveRx beta-arrestin luminescence, antagonist mode; active compounds read low; actives 2.5% (n = 360,000); max response, negative = inhibition, %; AID 652054; in the data active = max response below about -50%; inconclusive = no clear call, values can overlap the other calls
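Cells expressing the human receptor were seeded at 1500 cells/well, incubated overnight at 37 degrees C in 5% CO2, then exposed to library compounds with dopamine controls for 90 minutes at 37 degrees C before luminescent detection.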
D1 antag: antagonists of human D1 dopamine receptor. actives 3.2% (n = 360,000). P21728. HEK293 TREx D1 cells, calcium flux, dopamine EC80; active compounds read low. activity change, negative = inhibition, % at 10 µM; in the data active = activity change below about -30%
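Allosteric or orthosteric antagonism assessed as attenuation of the calcium response to EC80 dopamine, added 180 s after compound, in induced HEK293 Trex D1 cells loaded with no-wash calcium dye.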
D1 agonist: agonists of human D1 dopamine receptor; HEK293 T-REx D1 cells, calcium flux, agonist mode; activation, % at 2 µM; actives 1% (n = 360,000); P21728; in the data active = activation above about 30%
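Tetracycline-induced HEK293 TREx D1 cells, force-coupled to calcium signalling, were dye-loaded with a no-wash calcium kit. Compound was pin-added after a 10 s baseline. Fluorescence was read kinetically at 1 cycle/s for 180 s, with calcium rises flagged as agonism.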
D1 potentiator: potentiators of human D1 dopamine receptor; HEK293 TREx D1 cells, calcium flux, dopamine EC20 potentiation; potentiation, % at 10 µM; actives 0.036% (n = 360,000); AID 504651; in the data active = potentiation above about 30%
Chronic BCR inh: inhibitors of chronic active B-cell receptor signaling; actives 0.05% (n = 340,000); AID 493014; ABC-DLBCL IkBa-CBG/CBR reporter, luminescence ratio, 4 h; Potency, µM (doses to about 46.1 µM), hits mostly inhibitors; active = well fitted inhibition curve with a large enough effect in the signal ratio, with a control signal flat, not every such curve was filed as active; inconclusive = small, poorly fitted or top-dose-only effect, or effect the other way, or a change in a side signal; the % refers to the signal ratio
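Doxycycline induced both beetle luciferases in TMD8 lymphoma cells; IKK-driven degradation limits the IkappaBalpha-fused green signal, while red luminescence normalises for cell number and nonspecific effects. Compounds tested up to 46 uM, 4 hrs.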
Large screens that a line does not name were inactive; ! = not active in a repeat. Shown are actives, neighbours in structure and some others; about 6% of the full set was active somewhere.

O=C(NCCN1CCN(c2ccccc2)CC1)C1CCN(S(=O)(=O)c2cccc3nsnc23)CC1	DRD3 agonist 94
O=C(c1ccccc1)N1CCN(CC(O)COCC2CC=CCC2)CC1 (stereo not given)	DRD3 antagonist inconclusive
CCOc1cc(C2c3c(n[nH]c3C)C(=O)N2c2ccc(C)cc2)ccc1O (stereo not given)	D1 antag -77.6
CCOCCCNC(=O)c1cc2c(-c3ccc(OC)c(OC)c3)nn(C)c2s1	none (no result: DRD3 antagonist, Chronic BCR inh)
Cc1ccc(C)c(S(=O)(=O)c2nnn3c2nc(NC2CCCCC2)c2sccc23)c1	none (no result: DRD3 antagonist, Chronic BCR inh)
CC(C)(C)/C(Cn1cncn1)=N\OC(=O)Nc1ccc(Cl)cc1	D1 antag -54.7
O=C(c1ccc(CSc2nc3ccncc3n2Cc2cccc(F)c2)cc1)N1CCCCC1	none (no result: DRD3 antagonist, Chronic BCR inh)
Cc1ccc2nc(N3CCN(c4ccccc4F)CC3)c3nnnn3c2c1	none (no result: DRD3 antagonist, Chronic BCR inh)
CCOC(=O)C1=CC[C@@H](c2ccccc2)N(S(=O)(=O)c2ccc(C)cc2)[C@H]1/C=C/c1ccccc1	none (no result: D1 antag, D1 agonist, D1 potentiator, Chronic BCR inh)
COc1cc(C2c3cc(O)c(OC)cc3CC(C(=O)O)C2CO)ccc1O (stereo not given)	DRD3 agonist 71 (no result: D1 antag, D1 agonist, D1 potentiator, Chronic BCR inh)
CC(C)(c1ccccc1)c1ccc(OCCCNCCO)cc1	DRD3 antagonist -75
Cc1cccc(CSc2nc3sc(C)c(C)c3c(=O)n2Cc2ccco2)c1	Chronic BCR inh inconclusive
Cc1cccc2sc(N(Cc3cccnc3)C(=O)C3CCCCC3)nc12	Chronic BCR inh inconclusive (no result: DRD3 antagonist, D1 antag)
CCCCC1=CC2=C(c3ccco3)C(=O)C(C)(OC(=O)c3ccc(OC)cc3)C(=O)C2=CN1CCCOC(C)C (stereo not given)	DRD3 antagonist -83
CC1(C(=O)NS(=O)(=O)C2CC2)CCCN(C(=O)Cc2ccc3ccccc3c2)C1 (stereo not given)	none (no result: D1 antag, D1 agonist, D1 potentiator, Chronic BCR inh)
CC(=O)c1cccc(NC(=O)/C(=C/c2ccco2)NC(=O)c2ccco2)c1	D1 potentiator 38
CC(=O)N(CCN(C(C)=O)c1ccccc1)c1ccccc1	none
CCc1[nH]nc2c1C1(CCN(C(=O)c3ccccc3)CC1)C(C#N)=C(N)O2	none
CCOc1ccc(NC(=O)CN2CCCN(Cc3cc(C)ccc3C)S2(=O)=O)cc1	none (no result: DRD3 antagonist, Chronic BCR inh)
C[C@@H]1O[C@H](C2CCCCC2)Cc2[nH][nH]c(=O)c21	none (no result: D1 antag, D1 agonist, D1 potentiator, Chronic BCR inh)
CN1CCN(Cc2c(C#N)c3ccccc3n2C)CC1	none
CC[C@@H](C)[C@H](N)C(=O)O	none (no result: DRD3 antagonist, D1 antag, D1 agonist, D1 potentiator, Chronic BCR inh)
CC(C)c1nc2oc3ccccc3c(=O)c2c(=O)n1-c1ccccc1	D1 agonist 53.9, Chronic BCR inh inconclusive
Cc1n[nH]c(C)c1Sc1ccccc1N=Cc1cc(Cl)cc([N+](=O)[O-])c1O	DRD3 antagonist -131.2
CC1CCCCN1CCCNC(=O)c1ccc2c(c1)sc1nc(-c3ccc(F)cc3)cn12 (stereo not given)	none (no result: DRD3 antagonist, Chronic BCR inh)
CCOC(=O)c1c[nH]c(=S)n(-c2ccccc2)c1=O	DRD3 agonist 30.2
O=C(Nc1nnc2n1CCS2)c1cc(C(F)(F)F)cc(C(F)(F)F)c1	none (no result: DRD3 antagonist, Chronic BCR inh)
CCN(CC(O)c1cccc(O)c1)C(=O)C12CC3CC(CC(C3)C1)C2 (stereo not given)	DRD3 antagonist -77.8
COCCCNC(=O)CCc1c(C)nc2c(-c3ccc(F)cc3)c(C)nn2c1C	DRD3 antagonist inconclusive, D1 antag -34
CCOC(=O)c1c(C)n(-c2ccccc2)c2ccc(O)cc12	D1 antag -70.3, Chronic BCR inh inconclusive
Brc1ccc(-c2csc(/N=C/N3CCOCC3)n2)cc1	D1 antag -33, Chronic BCR inh inconclusive
Cc1ccc(C(=O)NCCCNC(=O)COc2ccc(Cl)c(C)c2)cn1	D1 antag -40
COc1ccc2c(c1)Cc1cc(NC(=O)c3ccccc3-c3ccccc3C(=O)O)ccc1-2	none (no result: D1 antag, D1 agonist, D1 potentiator, Chronic BCR inh)
COc1ccc(OCC(=O)NCCNC(=O)c2cccnc2)cc1	D1 antag -32, Chronic BCR inh inconclusive (no result: D1 potentiator)
O=[N+]([O-])c1ccc2nc(-c3ccccc3[N+](=O)[O-])[nH]c2c1	D1 antag -39, Chronic BCR inh inconclusive
COCCNC(=O)CS(=O)Cc1nc(-c2ccc(Cl)cc2)oc1C (stereo not given)	none
COc1ccc(CNC(=O)C2CCN(c3nnc(-n4cccc4CNc4ccc(C)cc4)s3)CC2)c(OC)c1	none (no result: DRD3 antagonist, Chronic BCR inh)
O=C(COc1cc(Cl)c(Cl)cc1Cl)Nc1cccc(O)c1	Chronic BCR inh inconclusive
O=Nc1c(O)n(Cc2cccc(C(F)(F)F)c2)c2ccccc12	D1 agonist 69, Chronic BCR inh inconclusive
O=C(COc1ccc2ccccc2c1)Nc1ccc(Cc2ccncc2)cc1	D1 antag -34
CCCCn1nnnc1C(C1CC1)N1CCN(C/C=C/c2ccccc2)CC1 (stereo not given)	DRD3 antagonist -137 (no result: D1 antag, D1 agonist, D1 potentiator, Chronic BCR inh)
CC(=O)Nc1ccc(OCC(O)Cn2c3ccccc3c3ccccc32)c(C)c1 (stereo not given)	DRD3 agonist 31
Cc1cccc(NC(=O)c2oc3ccccc3c2NC(=O)c2cc(=O)c3ccc(C)cc3o2)c1	none (no result: DRD3 antagonist, Chronic BCR inh)
COC(=O)C(Cc1c[nH]c2ccccc12)NC(=O)COc1ccc(Cl)cc1Cl (stereo not given)	D1 antag -32 (no result: DRD3 antagonist, Chronic BCR inh)
CN1CCN(c2ccc(NC(=O)COc3cccc4ccccc34)cc2)CC1	none
OCCNCCCCOc1ccc(OCc2ccccc2)cc1	D1 antag -31, D1 agonist 46, Chronic BCR inh inconclusive
COC(=O)C[C@@H]1CC[C@@H](NS(=O)(=O)c2cccc(OC)c2)[C@@H](CO)O1	none (no result: D1 antag, D1 agonist, D1 potentiator, Chronic BCR inh)
Cc1ccc(CN(C(=O)c2ccccc2)c2ccccn2)o1	none (no result: DRD3 antagonist, Chronic BCR inh)
OC(c1ccccc1)(c1nc(-c2cc3ccccc3o2)cs1)C(F)(F)F (stereo not given)	none (no result: D1 antag, D1 agonist, D1 potentiator, Chronic BCR inh)
O=[N+]([O-])c1ccc(COc2cccc(CN3CCOCC3)c2)cc1	none (no result: D1 antag, D1 agonist, D1 potentiator, Chronic BCR inh)
COc1ccc(OC)c(NC(=O)C2CCN(Cc3cnn(-c4ccccc4)c3-n3cccc3)CC2)c1	DRD3 antagonist -65, Chronic BCR inh inconclusive
Cc1ccccc1C(OCCN(C)C)c1ccccc1 (stereo not given)	DRD3 antagonist -53.4 (no result: DRD3 agonist, D1 antag, D1 agonist, D1 potentiator)
CCOc1ccc(CC(=O)Nc2c(C(=O)c3ccc(C)cc3)oc3ccccc23)cc1OCC	none (no result: DRD3 antagonist, Chronic BCR inh)
CC(C)(C)SCCNS(=O)(=O)c1ccc(Cl)cc1	none
CN(C)S(=O)(=O)N1CCC(n2nccc2NC(=O)CCc2ccccc2)CC1	D1 antag -44
O=C(Nc1ccccc1)c1ccccc1NS(=O)(=O)c1ccc(Cl)s1	D1 antag -35
COCCNC(=O)CSCc1c(F)cccc1Cl	D1 antag -44

From PubChem BioAssay
